This note sets out measurements from PubChem BioAssay (Tox21).

Test [1] in a line: Nuclear factor erythroid 2-related factor 2/antioxidant responsive element (Nrf2/ARE) small molecule agonists: qHTS cell viability counter screen in human keratinocytes (AID 1919968; active means well fitted curve in the direction sought with a large enough effect in the repeat runs; an effect the other way counts as inactive or inconclusive; further: nearly all actives have a fitted effect of over 55% in size). An outline of the steps:
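Cytotoxicity was multiplexed with the Nrf2/ARE luciferase assay in the same wells. Stably transfected HaCaT keratinocytes were treated with test compounds for 23 h at 37 C. Cell viability was then measured by CellTiter-Fluor fluorescence.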
(In general: In qHTS, concentration-response curves come from the screen itself.)

The nature of test [2]: Nuclear factor erythroid 2-related factor 2/antioxidant responsive element (Nrf2/ARE) small molecule agonists: luciferase reporter gene qHTS assay in human keratinocytes (AID 1919969). Further: nearly all actives have a fitted effect of over 35% in size. Further: potency means the concentration at half of the fitted maximal effect. On the technique in general: Reporter assays use an easily measured gene product as a stand-in for the process of interest.
The target of test [3] is Gonadotropin-releasing hormone receptor (Homo sapiens) (UniProt P30968). Put plainly: Human gonadotropin-releasing hormone receptor (GnRHR) small molecule agonists, calcium flux assay in GnRHR-HEK293 cells (AID 1920063). Further: nearly all actives have a fitted effect of over 35% in size. An outline of the steps:
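Agonist activity was measured as intracellular calcium flux in HEK293 cells engineered to stably express human GnRHR. After dye loading for 1 hour at 37 C, compounds in DMSO were added and fluorescence was followed for 3 minutes.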
(In general: Calcium assays in cells follow changes in intracellular calcium, usually with a dye or a luminescent sensor.)

Test [4] concerns the target KiSS-1 receptor (Homo sapiens) (UniProt Q969F8). Put plainly: Human kisspeptin (KISS1R) small molecule agonists, calcium flux assay in KISS1R-HEK293 cells (AID 1920064; active means well fitted curve in the direction sought with a large enough effect in the repeat runs; an effect the other way counts as inactive or inconclusive). An outline of the steps:
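Agonist activity is monitored as intracellular calcium rise in engineered HEK293 cells carrying human KISS1R. Cells are dye-loaded for 1 h at 37 C before compound addition, and fluorescence is recorded for 3 min.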

A short description of test [5]: p53 small molecule agonists, cell-based qHTS assay with human liver microsomes (AID 1963577). An outline of the steps: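 Fluorescence of the beta-lactamase reporter in p53RE-bla cells, detected with LiveBLAzer substrate (2 h, room temperature, dark), served as the read-out after 16 h compound exposure at 37 C with human liver microsomes and NADPH, each 0.5 mg/mL final.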

A short description of test [6]: p53 small molecule agonists, cell-based qHTS assay with rat liver microsomes (AID 1963578). An outline of the steps:
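Cells carrying a p53 response element–beta-lactamase reporter were plated and rested 5 h, then dosed with compound in DMSO plus rat liver microsomes and NADPH, each at 0.5 mg/mL final. After 16 h at 37 C, LiveBLAzer substrate was added for 2 h.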

Test [7] can be described thus: p53 small molecule agonists, cell-based qHTS assay with human liver microsomes: qHTS cell viability counter screen (AID 1963579). Further: nearly all actives have a fitted effect of over 45% in size. An outline of the steps: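 Cytotoxicity counter screen: p53RE-bla, 4,000 cells/well; 5 h settle, 37 C/5% CO2; cpd + HLM 0.5 mg/mL + NADPH 0.5 mg/mL (final); 16 h, 37 C; CellTiter-Glo, 30 min RT, luminescence.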
Test [8] is described as follows: p53 small molecule agonists, cell-based qHTS assay with rat liver microsomes: qHTS cell viability counter screen (AID 1963580). Further: nearly all actives have a fitted effect of over 45% in size. An outline of the steps: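 Counter screen for cytotoxicity under metabolic activation: rat liver microsomes and NADPH, 0.5 mg/mL final each, added with compounds to p53RE-bla HCT-116 cells; 16 h at 37 C, then ATP luminescence read.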
Test [9] in a line: p53 small molecule agonists, cell-based qHTS assay: qHTS cell viability counter screen (AID 1963581). Further: nearly all actives have a fitted effect of over 45% in size. An outline of the steps: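 Viability was counter-screened in parallel with the p53 agonist reporter by measuring intracellular ATP luminescence in the same HCT-116 p53RE-bla wells after 16 h compound treatment at 37 C.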
Test [10] is described as follows: p53 small molecule agonists, cell-based qHTS assay (AID 1963582; active means well fitted activation curve with a large enough effect in the signal ratio in the repeat runs, not every such curve was filed as active; the % refers to the signal ratio). An outline of the steps: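 Cells carrying a p53-responsive bla reporter are treated with test compounds for 16 h at 37 C; beta-lactamase activity is then detected with LiveBLAzer B/G FRET substrate after 2 h at room temperature.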
In test [11] the target is 5-hydroxytryptamine receptor 2A (Homo sapiens) (UniProt P28223). Briefly: 5-hydroxytryptamine receptor 2A (HTR2A) small molecule antagonists, cell-based qHTS assay (AID 1963586). Further: nearly all actives have a fitted effect of over 45% in size. Further: potency means the concentration at half of the fitted maximal effect. An outline of the steps: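 CHO cells stably expressing human HTR2A were plated for 18 h at 37 C, then loaded with calcium dye for 1 h. Compounds were preincubated 5 min at room temperature before DOI (4 nM solution) was added. Kinetic fluorescence was read for 3 min.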

Test [12] has the same target. Briefly: 5-hydroxytryptamine receptor 2A (HTR2A) small molecule agonists, cell-based qHTS assay (AID 1963587). Further: nearly all actives have a fitted effect of over 30% in size. An outline of the steps: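 HTR2A-CHO cells, plated 18 h at 37 C/5% CO2, dye-loaded 1 h at 37 C; compounds in DMSO added by pin tool (agonist mode). Intracellular calcium flux read as kinetic fluorescence on FDSS over 2 min at 1 s intervals.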
Test [13] concerns the target Muscarinic acetylcholine receptor M1 (Homo sapiens) (UniProt P11229). Briefly: Cholinergic receptor muscarinic 1 (CHRM1) small molecule antagonists, cell-based qHTS assay (AID 1963588). Further: nearly all actives have a fitted effect of over 40% in size. An outline of the steps: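 Compounds were tested at 15 concentrations in three independent runs. Dye-loaded CHRM1-CHO cells were exposed 5 min at room temperature before stimulation by acetylcholine added at 50nM. Intracellular calcium was read kinetically on FDSS for 3 min.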

The target is the same in test [14]. Put plainly: Cholinergic receptor muscarinic 1 (CHRM1) small molecule agonists, cell-based qHTS assay (AID 1963589). Further: nearly all actives have a fitted effect of over 35% in size. An outline of the steps:
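Cells were plated and incubated 18 h at 37 C/5% CO2, loaded with calcium dye for 1 h at 37 C, then treated with compounds in DMSO. Fluorescence was recorded kinetically at 1 sec intervals.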

Test [15] is described as follows: cAMP Responsive Elements (CRE) small molecule antagonists, cell-based qHTS assay (AID 1963591; active means well fitted inhibition curve with a large enough effect in the signal ratio in the repeat runs, not every such curve was filed as active; the % refers to the signal ratio). An outline of the steps: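 Cells (CRE-bla HEK 293T, DMEM with 10% dialyzed FBS and 25 mM HEPES) are seeded and incubated 18 h. Compounds are added with NKH477 agonist at 0.25 uM final for 3 h, then FRET substrate for 2 h.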
The target in test [16] is Beta-2 adrenergic receptor (Homo sapiens) (UniProt P07550). Put plainly: Adrenergic beta2 receptor (ADRB2) small molecule antagonists, cell-based qHTS assay (AID 1963592). Further: series mostly up to about 92 µM; nearly all actives have a fitted effect of over 50% in size. An outline of the steps:
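Assay format: CHO-ADRB2 cells, 18-20hr seeding at 37C/5% CO2, then compound plus 1nM isoproterenol agonist mix for 0.5hr RT. Homogeneous time-resolved fluorescence cAMP detection after 1hr, expressed as 665/615 nm ratio.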

Test [17] has as its target D(2) dopamine receptor (Homo sapiens) (UniProt P14416). Put plainly: Dopamine D2 receptor (DRD2) small molecule agonists, cell-based qHTS assay (AID 1963594). Further: nearly all actives have a fitted effect of over 35% in size. An outline of the steps: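 HEK293 cells stably expressing DRD2 were cultured 24 h at 37 C, then given Ro20-1724 (0.1 mM final) and compounds for 10 min at room temperature. NKH477 (200nM) was then added for 30 min. cAMP was read by HTRF.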

Test [18] is described as follows: cAMP Responsive Elements (CRE) small molecule agonists, cell-based qHTS assay (AID 1963590). An outline of the steps: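 Cells carrying a CRE-driven beta-lactamase reporter (HEK 293T) are seeded, incubated overnight (18 h), and treated with test compounds for 3 h at 37 C; reporter activity is then detected with a FRET substrate after 2 h at room temperature.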
Test [19] deals with D(2) dopamine receptor (Homo sapiens) (UniProt P14416). Briefly: Dopamine D2 receptor (DRD2) small molecule antagonists, cell-based qHTS assay (AID 1963595; active means well fitted inhibition curve with a large enough effect in the signal ratio in the repeat runs, with a control signal flat; the % refers to the signal ratio). An outline of the steps:
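Cells were plated and grown for 24 h at 37 °C. Ro20-1724 (0.1 mM final) went in first, then compound for 10 min. NKH477 (200 nM) with quinpirole (12 nM) followed for 30 min at RT, then HTRF detection reagents for 1 h.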

Test [20] concerns the target Beta-2 adrenergic receptor (Homo sapiens) (UniProt P07550). Briefly: Adrenergic beta2 receptor (ADRB2) small molecule agonists, cell-based qHTS assay (AID 1963593).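 Further: CHO cells stably overexpressing human ADRB2.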 An outline of the steps:
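CHO cells stably over-expressing ADRB2 were plated overnight at 37C, then dosed with compounds plus a stimulation mix containing 100uM IBMX and 25uM Ro-20-1724 for 0.5hr at room temperature. cAMP was measured by HTRF competition, 1hr.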

A number with no mark means an inactive call. Inconclusive results are not listed. Activity calls are given as the source filed them. Unless noted, the call rests on the fitted dose curve.

Beta-2 adrenergic receptor (Homo sapiens), sequence (P07550 whole entry, looked up): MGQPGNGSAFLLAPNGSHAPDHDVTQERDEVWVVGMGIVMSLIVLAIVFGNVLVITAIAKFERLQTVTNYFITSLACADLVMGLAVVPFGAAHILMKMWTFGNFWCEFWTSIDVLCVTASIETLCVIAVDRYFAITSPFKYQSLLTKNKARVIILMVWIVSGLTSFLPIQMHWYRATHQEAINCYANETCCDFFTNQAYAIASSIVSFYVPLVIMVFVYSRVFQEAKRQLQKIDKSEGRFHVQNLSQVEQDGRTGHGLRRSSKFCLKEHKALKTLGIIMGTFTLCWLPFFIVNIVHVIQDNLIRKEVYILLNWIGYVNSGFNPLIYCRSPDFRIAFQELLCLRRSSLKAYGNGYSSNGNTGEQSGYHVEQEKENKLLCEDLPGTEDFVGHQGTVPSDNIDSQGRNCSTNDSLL
5-hydroxytryptamine receptor 2A (Homo sapiens), sequence (P28223 whole entry, looked up): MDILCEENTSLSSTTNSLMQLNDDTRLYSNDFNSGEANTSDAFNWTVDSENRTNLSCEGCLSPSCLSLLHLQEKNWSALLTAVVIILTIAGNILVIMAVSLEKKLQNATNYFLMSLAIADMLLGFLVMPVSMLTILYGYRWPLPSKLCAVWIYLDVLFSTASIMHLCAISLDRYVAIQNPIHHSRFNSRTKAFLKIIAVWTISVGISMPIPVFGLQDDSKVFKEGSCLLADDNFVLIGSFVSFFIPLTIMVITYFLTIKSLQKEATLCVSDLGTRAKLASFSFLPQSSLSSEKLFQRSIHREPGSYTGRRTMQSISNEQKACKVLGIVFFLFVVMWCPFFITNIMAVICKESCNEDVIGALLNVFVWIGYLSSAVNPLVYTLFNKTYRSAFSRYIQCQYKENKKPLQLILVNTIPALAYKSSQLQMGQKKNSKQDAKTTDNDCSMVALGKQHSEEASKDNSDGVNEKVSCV
KiSS-1 receptor (Homo sapiens), sequence (Q969F8 whole entry, looked up): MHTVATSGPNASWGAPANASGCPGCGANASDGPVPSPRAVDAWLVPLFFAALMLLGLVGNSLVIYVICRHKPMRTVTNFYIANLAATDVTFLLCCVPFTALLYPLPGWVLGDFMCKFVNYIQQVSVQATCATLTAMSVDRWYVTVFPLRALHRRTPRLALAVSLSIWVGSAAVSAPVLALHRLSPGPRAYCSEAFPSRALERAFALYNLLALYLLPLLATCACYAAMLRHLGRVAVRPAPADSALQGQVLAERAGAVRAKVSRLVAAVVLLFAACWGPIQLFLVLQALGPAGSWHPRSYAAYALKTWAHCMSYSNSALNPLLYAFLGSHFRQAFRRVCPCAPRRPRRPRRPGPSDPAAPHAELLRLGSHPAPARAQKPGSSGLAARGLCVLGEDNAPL
Muscarinic acetylcholine receptor M1 (Homo sapiens), sequence (P11229 whole entry, looked up): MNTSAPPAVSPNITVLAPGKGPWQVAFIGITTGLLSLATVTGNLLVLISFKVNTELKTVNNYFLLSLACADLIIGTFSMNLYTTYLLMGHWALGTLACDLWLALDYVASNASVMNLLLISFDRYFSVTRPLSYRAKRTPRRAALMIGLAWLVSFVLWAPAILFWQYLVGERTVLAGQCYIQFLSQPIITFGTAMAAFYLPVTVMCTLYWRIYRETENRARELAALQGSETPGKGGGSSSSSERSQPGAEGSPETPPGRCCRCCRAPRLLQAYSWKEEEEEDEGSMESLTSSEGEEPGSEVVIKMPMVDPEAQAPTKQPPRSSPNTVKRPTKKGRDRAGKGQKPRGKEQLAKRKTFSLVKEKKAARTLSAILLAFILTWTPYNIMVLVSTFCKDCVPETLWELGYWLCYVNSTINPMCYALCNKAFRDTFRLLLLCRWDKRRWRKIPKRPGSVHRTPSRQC
D(2) dopamine receptor (Homo sapiens), sequence (P14416 whole entry, looked up): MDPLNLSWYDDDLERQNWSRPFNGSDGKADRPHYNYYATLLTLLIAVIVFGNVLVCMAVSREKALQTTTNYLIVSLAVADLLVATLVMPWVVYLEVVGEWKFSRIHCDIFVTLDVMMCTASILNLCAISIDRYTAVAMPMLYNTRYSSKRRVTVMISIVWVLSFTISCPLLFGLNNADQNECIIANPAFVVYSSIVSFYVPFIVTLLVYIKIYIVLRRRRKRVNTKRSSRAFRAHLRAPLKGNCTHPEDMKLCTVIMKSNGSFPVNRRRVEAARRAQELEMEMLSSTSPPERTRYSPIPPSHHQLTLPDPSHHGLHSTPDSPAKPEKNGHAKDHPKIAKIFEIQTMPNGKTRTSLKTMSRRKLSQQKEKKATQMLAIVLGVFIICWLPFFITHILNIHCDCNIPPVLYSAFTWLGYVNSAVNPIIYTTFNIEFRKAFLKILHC
Gonadotropin-releasing hormone receptor (Homo sapiens), sequence (P30968 whole entry, looked up): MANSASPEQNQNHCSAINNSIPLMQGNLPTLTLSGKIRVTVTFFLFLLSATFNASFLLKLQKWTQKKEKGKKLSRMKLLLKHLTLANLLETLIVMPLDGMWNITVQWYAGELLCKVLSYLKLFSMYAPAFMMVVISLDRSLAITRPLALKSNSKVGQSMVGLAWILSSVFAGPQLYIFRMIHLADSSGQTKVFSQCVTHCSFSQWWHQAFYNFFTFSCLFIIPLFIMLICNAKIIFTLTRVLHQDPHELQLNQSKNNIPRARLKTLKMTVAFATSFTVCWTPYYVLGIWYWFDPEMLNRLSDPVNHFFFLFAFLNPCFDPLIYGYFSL

`Cc1cccc(Oc2ccccc2)c1`: the Potency entry in [1], in test [2], in test [3], in [5], in [6] and in test [7] was “inactive” throughout. Also, the Potency result in test [8], in [9], in test [10], in test [12], in test [13] and in [14] was “inactive” in each case. In addition, the Potency entry in test [15], in test [16] and in test [17] was “inactive” in each case. Moreover, the result in test [4] was inactive. Besides, the Potency in test [11] is 0.001 µM (active).

Consider `CCN1CCC[C@H]1CNC(=O)c1cc(S(N)(=O)=O)ccc1OC`, for which the Potency result in [1], in test [2], in test [3], in [5], in [6] and in [7] was “inactive” in each case. In addition, the Potency result in test [8], in test [9], in [10], in test [18], in test [15] and in test [16] was “inactive” throughout. Besides, the result in [4] was inactive.

As for `O=Cc1c(Cl)cccc1Cl`, the Potency entry in test [1], in [2], in test [3], in test [5], in test [6] and in test [7] was “inactive” each time. The Potency entry in test [8], in test [9], in test [10], in [11], in [13] and in test [14] was “inactive” in each case. For the same molecule, the Potency result in [18], in test [15], in [16], in test [17] and in test [19] was “inactive” in each case. Moreover, the result in test [4] was inactive.

In the case of `C[N+]1(C)[C@@H]2CC(OC(=O)[C@H](CO)c3ccccc3)C[C@H]1[C@@H]1O[C@@H]12` (stereo not given in full), the Potency entry in [1], in [2], in test [3], in [5], in test [6] and in test [7] was “inactive” in each case. The Potency entry in test [8], in test [9], in test [10], in test [18], in [15] and in test [16] was “inactive” throughout. Further, the Potency result in test [17] and in [19] was “inactive” throughout. Also, in test [4], the outcome was inactive.

In the case of `O=C(CCN1CCC(c2ccccc2)C1)c1ccc2c(c1)OCCO2` (stereo not given), the Potency result in [1], in test [2], in [3], in [5], in test [6] and in [7] was “inactive” each time. Moreover, the Potency entry in test [8], in test [9], in [10], in [11], in test [12] and in [13] was “inactive” in each case. For the same molecule, the Potency result in test [14], in test [18], in test [16], in test [20] and in [17] was “inactive” in each case. For the same molecule, in test [4], the outcome was inactive.

Turning to `C=CCCCCCCCCC=O`, the Potency entry in [1], in test [2], in [3], in test [5], in [6] and in [7] was “inactive” throughout. The Potency result in [8], in test [9], in [10], in test [12], in test [13] and in test [14] was “inactive” in each case. Also, the Potency entry in test [16], in test [17] and in test [19] was “inactive” in each case. Besides, the result in [4] was inactive.

In the case of `CC(C)(C)C(=O)Oc1ccc(S(=O)(=O)Nc2ccccc2C(=O)NCC(=O)O)cc1`, the Potency entry in test [1], in test [2], in test [3], in test [5], in test [6] and in test [7] was “inactive” each time. Further, the Potency result in test [8], in [9], in [10], in test [12], in [13] and in [14] was “inactive” throughout. In addition, the Potency entry in [18], in [15], in test [16], in test [20], in test [17] and in [19] was “inactive” each time. In addition, the outcome in test [4] was inactive.

Consider `CC(C)(C)c1cccc(O)c1`, for which the Potency entry in [1], in test [3], in [5], in test [6], in test [7] and in test [8] was “inactive” each time. The Potency result in test [9], in [10], in [12], in test [13], in test [14] and in test [18] was “inactive” each time. The Potency entry in test [15], in [16], in test [20], in test [17] and in [19] was “inactive” throughout. Moreover, the Potency in test [2] is 61.1 µM (active). For the same molecule, the result in test [4] was inactive.
